# Bead autofluor = counter-screen for toxin protease inhibitors: compound fluorescence; compound autofluorescence counterscreen, microsphere flow cytometry; stronger effect = higher value; fluorescence intensity (test concentration not listed); actives 3.1% (n = 360,000); in the data active means fluorescence intensity above about 16000; inconclusive means no clear call, values can overlap the other calls
# MazF activator = increases E. coli MazEF RNase cleavage of RNA. FAM/BHQ RNA-DNA oligo cleavage fluorescence, 5 h. actives 0.32% (n = 350,000). activation, % at 20 µM. AID 504720. P0AE70; in the data active means activation above about 50%
# Target sequence (P0AE70 whole entry, looked up): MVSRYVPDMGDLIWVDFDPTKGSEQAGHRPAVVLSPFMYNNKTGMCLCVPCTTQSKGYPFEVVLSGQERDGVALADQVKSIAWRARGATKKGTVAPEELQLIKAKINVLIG
# Anthrax LF inh2 = blocks Bacillus anthracis lethal factor protease; P15917; multiplex microsphere protease cleavage assay, LF; inhibition, % at 10 µM; actives 0.12% (n = 360,000); further: plate controls were buffer without enzyme for full effect and enzyme alone for no effect
# BoNT-A LC inh2 = BoNT A light chain protease inhibition. multiplex microsphere protease substrate cleavage, flow cytometry. inhibition, % at 10 µM. actives 0.17% (n = 360,000). AID 588499; further: plate controls were buffer without enzyme for full effect and enzyme alone for no effect
# BoNT-F LC inh = blocks Botulinum neurotoxin F light chain protease | actives 0.22% (n = 360,000) | inhibition, % at 10 µM | Multiplex microsphere protease cleavage assay, flow cytometry; in the data active means inhibition above about 35%, passing the limit was not always enough; inconclusive means no clear call, values can overlap the other calls; further: plate controls were buffer without enzyme for full effect and enzyme alone for no effect
# An asterisk follows results filed as active; ? = inconclusive; . = no result shown; + = active, no number. Sampled rows, rich in hits. Any-hit rate of the full collection: about 3.6%. Unless noted, no stated cut-off is given here; in the data, active means inhibition above about 30%; inconclusive means no clear call, values can overlap the other calls; inactive means below that.
SMILES,Bead autofluor,MazF activator,Anthrax LF inh2,BoNT-A LC inh2,BoNT-F LC inh
COc1ccccc1NS(=O)(=O)c1ccc(C(=O)NCCCN2CCCC2=O)cc1,9000,4.5,2.6,-1.1,-1.8
COc1ccc(OC)c(N(CC(=O)NCCSCc2ccc(C)cc2)S(C)(=O)=O)c1,4494,-14.1,-23.6,-6.1,?
Cc1nn(CCC(=O)NNC(=S)Nc2ccc(Cl)cc2)c(C)c1[N+](=O)[O-],7836,1.6,-6.9,2.0,6.0
CN(C(=O)COC(=O)/C=C/c1ccc(F)cc1)c1c(N)n(Cc2ccccc2)c(=O)[nH]c1=O,.,-5.0,.,.,.
OC(c1ccc2ccccc2n1)c1c(Cl)cccc1Cl (centres undefined),2767,11.2,4.9,-0.8,-1.2
Cc1ccccc1NC(=S)Nc1ccccn1,9236,-1.4,-12.7,-2.5,36.8*
Cc1ccc(-n2c(O)c(C=NCc3ccccn3)c3ccccc3c2=O)cc1,2678,1.1,-2.0,0.0,-2.9
CCC(C)NC(=O)CCc1nnc2ccc(N3CCC(C)CC3)nn12 (centres undefined),2932,3.5,-11.9,0.6,-9.6
Cn1c(C=O)c(-c2ccc3cc[nH]c3c2)c2ccccc21,3911,-12.7,-7.6,0.9,-0.4
COc1ccc(-c2nnnn2C)cc1S(=O)(=O)NCCc1ccccc1,19418*,4.0,1.8,?,2.7
Nc1nnc(SCc2ccccc2)n1-c1ccccc1,17516*,2.5,-13.0,?,9.2
CC12CCC(C(=O)NCCCN3CCOCC3)(OC1=O)C2(C)C (centres undefined),22515*,2.5,-1.3,-1.9,-3.5
CCn1c(=O)[nH]c2cc(C(=O)N3CCN(c4ccccc4)CC3)ccc2c1=O,22918*,0.1,-5.6,?,-0.2
CCOC(=O)Cn1c(=O)c2c(nc(Br)n2CC(=O)OCC)n(C)c1=O,2412,9.9,-1.6,0.2,-1.7
CC1CC(C)CN(CC(=O)c2c[nH]c3ccccc23)C1 (centres undefined),7467,-26.4,-0.2,1.7,35.7*
COc1ccc2nc(NC(=O)Cc3cccs3)sc2c1,3287,2.9,-1.3,0.5,-5.4
O=C(COc1ccccc1)N1CCCC1,4421,8.1,2.0,0.1,-2.8
O=S(=O)(/N=C(/Nc1ccc(F)cc1F)c1ccccc1)c1ccccc1,2427,2.5,-0.2,-0.5,-4.1
CNC(=O)c1cc2cc(OC)ccc2oc1=O,21752*,4.1,0.2,4.4,5.9
Cn1c(SCC(=O)N2CCOCC2)nnc1-c1cccc(NC(=O)c2ccccc2F)c1,20837*,7.2,-3.2,-0.7,-3.2
CC1Oc2ccccc2N(CC(=O)NCC2CCCO2)C1=O (centres undefined),23344*,3.2,0.4,0.4,1.8
CC(NCc1cc(Br)ccc1OCC(N)=O)C12CC3CC(CC(C3)C1)C2 (centres undefined),21485*,8.2,-35.9,-67.9,?
Cc1cc(C)cc(OC(=O)CS(=O)c2ccc(C(F)(F)F)cc2[N+](=O)[O-])c1 (centres undefined),10026,1.9,-10.2,-2.1,4.7
Cc1cccc(NC(=O)C2CCCN2C(=O)OCC(C)C)c1C (centres undefined),21398*,2.3,-1.8,2.2,2.8
O=C(Nc1cccc(Cn2cccn2)c1)c1cc2c(s1)CCCC2,16682*,7.5,-7.8,-3.0,-3.3
SMILES,Bead autofluor,MazF activator,Anthrax LF inh2,BoNT-A LC inh2,BoNT-F LC inh
Cc1ccc(-c2nnc3n2CCCCC3)cc1,2297,-3.9,-1.5,-0.9,-9.1
O=C(Cn1nc(-c2ccc(Cl)cc2)ccc1=O)NCC1COCCO1 (centres undefined),5327,1.9,0.2,-0.7,-9.4
COc1ccc2c(c1)CCC1C2=NN(/C(C)=C/C(C)=O)C1c1cccc(F)c1 (centres undefined),62503*,-11.5,6.2,-25.2,24.2
CC(C)(C)P(=O)(CO)c1ccccc1 (centres undefined),19072*,-4.6,-3.3,3.4,2.4
CCCc1cc(=O)[nH]c(SCc2ccccc2Cl)n1,20635*,-1.3,-2.5,-0.2,-0.4
O=C(c1ccccc1)c1ccc(OCC(O)CN2CCCCC2)cc1 (centres undefined),4223,-1.8,-3.3,-1.1,5.9
CN1C=CC=C/C1=C1/N=C(c2ccccc2)OC1=O,3396,-3.2,-3.7,0.1,2.0
O=C(NCc1ccccc1)c1cccn(Cc2cccc(Cl)c2)c1=O,3907,-0.7,-6.7,3.5,10.7
Cc1ccc(NS(=O)(=O)c2c(C(=O)N3CCCCCC3)c(C)n(C)c2C)c(C)c1,5789,-0.9,0.4,-0.1,-3.8
CC12CC3(C)CC(C)(C1)CC(C(=O)Nc1nn[nH]n1)(C2)C3,8014,-1.5,-0.1,0.4,1.0
N[C@@H](Cc1c[nH]c2ccccc12)c1nnc(SCc2ccccc2F)o1,22370*,-6.2,-0.7,1.2,-3.9
COc1cc2c3nnc(-c4ccc(F)cc4)c-3cn(Cc3ccccc3)c2cc1OC,6384,+,-1.9,3.2,-4.3
Cc1ccc(OCC(O)CN2CCN(CC(O)COc3ccc(C)cc3)CC2)cc1 (centres undefined),17745*,-4.7,-0.3,-2.8,-5.3
O=C(CCn1nnnc1CN1CCOCC1)N1CCC(c2cccc(Cl)c2)C1 (centres undefined),6218,0.8,3.4,-0.4,-3.0
Cc1cc(C(=O)N2CCN(c3ncccn3)CC2)sc1-c1ccccc1,24354*,-3.0,-1.5,?,-4.4
CCOC(=O)c1cc(-c2ccccc2)n(Cc2cc(CC)no2)n1,4341,5.2,-2.9,-0.3,-8.9
COC(=O)C1=CN(CC2CCCO2)C=C(C(=O)OC)C1c1ccsc1 (centres undefined),22638*,4.2,0.2,0.9,1.9
Cc1csc(NC(=O)CCCSc2nc3ccccc3s2)n1,21652*,-0.4,-2.7,1.3,1.8
Cc1nc(-c2cccnc2)sc1C(N)=O,16867*,7.8,-3.4,-2.2,-9.0
CCOc1cccc(OCCCCN2CCCCC2)c1,10400,-0.5,-7.4,0.9,0.5
O=C(NC1CC2CCCC(C1)N2Cc1ccc(F)cc1)c1ccc(F)cc1 (centres undefined),4318,-15.0,1.6,?,?
Cn1c(=O)c2c(nc(CN3CCC(C(N)=O)CC3)n2CCc2ccccc2)n(C)c1=O,19348*,3.5,-0.7,?,3.0
COC(=O)c1cc(C(=O)c2ccc(Cl)cc2Cl)cn1C,21700*,3.4,-2.0,?,0.2
CCOc1nc(-c2ccccc2)ccc1-c1noc(-c2ccncc2)n1,8342,-2.6,-0.5,-0.1,12.8
COc1ncccc1C(=O)NCC(CC(=O)O)c1ccccc1 (centres undefined),16335*,0.1,-8.1,-1.7,-5.6

# Source: PubChem BioAssay (several laboratories)
